# From PubChem
# Sampled rows, rich in hits. Any-hit rate of the full collection: about 3.8%.
# rTrxR1 inhibitor: qHTS Assay for Inhibitors of Mammalian Selenoprotein Thioredoxin Reductase 1 (TrxR1): qHTS; hit rate 1% among 390,000; AID 588453, 2011; Potency, µM (highest dose often 114 µM), for the others: at the highest dose activity change, negative = inhibition, hits mostly inhibitors; Thioredoxin reductase 1, cytoplasmic (Rattus norvegicus), O89049; recombinant rTrxR1, NADPH fluorescence consumption, selenite substrate; note: nearly all actives have a fitted effect of over 65% in size
#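 Rat TrxR1 (90 nM in the dispensed reagent) was pre-reduced with 400 uM NADPH for 5 min at room temperature, then incubated with compound for 15 min. After 400 uM selenite was added, NADPH fluorescence (Ex 340/Em 450 nm) was followed for 8 min.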
# VDR inhibitor: Inhibitors of the vitamin D receptor (VDR): qHTS; VDR-SRC2-3 peptide fluorescence polarization, 2 h; Potency, µM, without a hit: max response, negative = inhibition, usual class: inhibitors; hit rate 0.93% among 400,000
#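 Reagent solutions, kept cold and dark, are dispensed first; compounds are then pinned in at 23 nl, plates briefly spun, and incubated 2 h at ambient temperature. Inhibition of VDR–SRC2-3 peptide binding is read by fluorescence polarization.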
# TrxR1 substrate: qHTS Assay for Substrates of Mammalian Selenoprotein Thioredoxin Reductase 1 (TrxR1): qHTS; Thioredoxin reductase 1, cytoplasmic (Rattus norvegicus), O89049; Potency, µM (series often up to 114 µM), inactives show at the highest dose activity change, negative = substrate turnover; AID 588456, 2011; purified TrxR1 substrate turnover, NADPH consumption readout; hit rate 0.01% among 390,000; note: nearly all actives have a fitted effect of over 50% in size
#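 Rat TrxR1, dispensed at 90 nM, was prereduced with 400 uM NADPH (final) for 5 min at ~22 deg C, then incubated with compound 15 min before 400 uM selenite. A first-read NADPH fluorescence drop versus no-compound background flagged substrates.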
# KAT2A inh: qHTS Assay for Inhibitors of GCN5L2; Histone acetyltransferase KAT2A (Homo sapiens), Q92830; GCN5L2 HAT assay, ThioGlo1 CoA-SH fluorescence; AID 504327, 2011; hit rate 0.21% among 390,000; Potency, µM (doses to about 58.9 µM), for inactives: at the highest dose activity change, negative = inhibition, usual class: inhibitors
# Target sequence (Q92830 whole entry, looked up): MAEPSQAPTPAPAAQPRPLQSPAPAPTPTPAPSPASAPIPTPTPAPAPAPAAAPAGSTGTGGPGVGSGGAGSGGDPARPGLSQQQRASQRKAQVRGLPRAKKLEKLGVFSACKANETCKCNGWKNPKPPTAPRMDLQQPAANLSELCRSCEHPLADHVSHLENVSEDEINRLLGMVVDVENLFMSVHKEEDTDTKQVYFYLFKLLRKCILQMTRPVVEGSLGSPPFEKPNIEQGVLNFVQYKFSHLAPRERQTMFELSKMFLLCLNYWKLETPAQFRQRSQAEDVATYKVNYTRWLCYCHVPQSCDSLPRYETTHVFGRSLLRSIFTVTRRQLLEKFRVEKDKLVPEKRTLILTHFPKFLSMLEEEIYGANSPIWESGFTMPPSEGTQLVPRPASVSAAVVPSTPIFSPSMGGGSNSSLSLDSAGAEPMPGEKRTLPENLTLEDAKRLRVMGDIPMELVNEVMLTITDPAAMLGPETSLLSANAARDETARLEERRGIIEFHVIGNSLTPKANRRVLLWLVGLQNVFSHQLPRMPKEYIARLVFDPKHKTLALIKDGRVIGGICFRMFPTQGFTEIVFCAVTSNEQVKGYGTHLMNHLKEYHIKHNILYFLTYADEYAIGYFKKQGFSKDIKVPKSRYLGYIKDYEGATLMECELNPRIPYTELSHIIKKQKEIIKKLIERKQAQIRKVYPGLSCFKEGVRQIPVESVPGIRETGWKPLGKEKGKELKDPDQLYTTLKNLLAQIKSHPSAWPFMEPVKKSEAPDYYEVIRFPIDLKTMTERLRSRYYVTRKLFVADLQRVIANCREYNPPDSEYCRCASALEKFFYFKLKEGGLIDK
#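 GCN5L2 (20 nM) in 50mM HEPES pH 7.5, 0.1mM EDTA, 0.01% Tween-20 preincubated 15 min with compounds at room temperature. Reaction started with H3(1-25) 75uM, acetyl-CoA 70uM, ThioGlo1 50uM; CoA-thiol fluorescence (Ex340/Em540) read at 0 and 20 min.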
# Sfp PPTase inh: qHTS Assay for Inhibitors of Bacillus subtilis Sfp phosphopantetheinyl transferase (PPTase). Biochemical Sfp PPTase activity, qHTS. Potency, µM, for inactives: largest response in the series, negative = inhibition, actives largely listed as inhibitors. hit rate 3.5% among 310,000. AID 1490, 2009;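 note: the enzyme is Sfp with the accession as filed and its product quenches rhodamine fluorescence; 0% = enzyme reaction without inhibitor and -100% = no enzyme wells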
#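 Compounds were incubated with enzyme (final 15 nM) for 15 min at room temperature before substrate addition started the reaction. Fluorescence at 525 nm excitation, 598 nm emission was recorded immediately and after 30 minutes.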
# GLS inh: qHTS for Inhibitors of Glutaminase (GLS). hit rate 0.21% among 410,000. Glutaminase kidney isoform, mitochondrial (Homo sapiens), O94925. GLS enzymatic activity, qHTS titration. Potency, µM (highest dose often 45.5 µM), inactives show top-dose activity change, negative = inhibition, most hits filed as inhibitors
#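 Read-out is an Amplex red fluorescence increase coupled through glutamate oxidase and HRP, measured before and after 30 min room-temperature incubation. hKGA is in 45 mM KH2PO4 (pH 8.2) with 0.02% Tween-20; glutamine added as 1mM solution.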
# * marks the source's active call; other numbers are inactive results; ? = inconclusive; nt = not tested or not shown; ! = a repeat was not active; [ ] = remark or other dose. Calls come from the whole dose curve; as a rule, active = well fitted curve in the direction sought with a large enough effect; inconclusive = small, poorly fitted or top-dose-only effect, or another doubt; inactive = no such curve, though single readings can be large; an effect the other way counts as inactive or inconclusive. Unless noted, % is set by controls: 0 for no effect and ±100 for the full control effect; potency is the fitted concentration of half-maximal effect.
SMILES,rTrxR1 inhibitor,VDR inhibitor,TrxR1 substrate,KAT2A inh,Sfp PPTase inh,GLS inh
CC(C)c1ccc(NC(=O)CSC2=Nc3ccccc3C3=NC(CCC(=O)NCc4ccc(F)cc4)C(=O)N23)cc1 (configuration not stated),15%[57.1 µM],15%,-2%[57.1 µM],-5%,nt,21%
CCOc1cc(/C=C2/SC(=S)NC2=O)ccc1OC(=O)c1ccco1,-6%,-3%,-5%,-28%,40µM*,0%
Cc1cccc(NC(=O)CSc2nnc(-c3ccccc3)n2N)c1C,12%,-10%,6%,2%,2%,0%
COc1ccc(NC(=S)Nc2ccc3nsnc3c2)cc1,?,89µM*,-11%,-14%,56µM*,26%
CC(OC(=O)CCN=C1NS(=O)(=O)c2ccccc21)C(=O)c1ccccc1 (configuration not stated),13%,-14%,4%,-8%,nt,-2%
CCc1nnc(NC(=O)CN2CCN(C3CCCCC3)CC2)s1,21%,10%,11%,-2%,89µM*,14%
COc1ccc(C(=O)CSc2nnc(-c3ccco3)c(-c3ccco3)n2)cc1,8.9µM*,-20%,-8%,-27%,8.9µM*,10%
CC(=O)c1ccc(C#CC(C)(C)O)s1,-27%[57.1 µM],36%,-8%[57.1 µM],3%,3%,0%
COC(=O)CN(C)C1CC(=O)N(c2ccc(Cl)cc2)C1=O (configuration not stated),35µM*,-1%,-1%,-6%,?,1%
COc1ccc2[nH]c(=O)c(CNc3ccccc3)cc2c1,?,-4%,26%[57.1 µM],-10%,50µM*,7%
CCN(CC)C(=O)C1=C(C)N(Cc2ccc(F)cc2)C(=O)C(CC(=O)NCCc2ccccn2)C1 (configuration not stated),nt,nt,nt,nt,nt,-2%
O=C(Nc1ccc(N2CCCC2)cc1)c1cccc(-c2cc3ccccc3oc2=O)c1,-21%,?,-11%,28%,16µM*,0%
COc1cc(/C=C/C(=O)c2cccs2)cc(OC)c1OC,nt,13µM*,nt,-27%,?,nt
Cc1nc(CNC(=O)CC2C(=O)NCCN2Cc2ccoc2)nc2c1CCCC2 (configuration not stated),50µM*,13%,5%,1%,-10%,-7%
Cc1sc2nc(CN3CCCC3)nc(N3CCN(S(=O)(=O)c4cccs4)CC3)c2c1C,12%,29%,3%,-2%,-1%,22%
COc1cccc(C2C(C(=O)Nc3ccccc3)=C(C)N=c3s/c(=C/c4ccc(OCC(=O)O)cc4)c(=O)n32)c1 (configuration not stated),-21%,-14%,-20%,-11%,1%,5%
COc1cc(NC(=S)Nc2cccc(C)n2)cc(OC)c1OC,?,?,4%,-5%,20%,1%
CCc1sc2nc(SCC(=O)Nc3cc(C)on3)n(-c3cccc(OC)c3)c(=O)c2c1C,10%,-9%,7%,-3%,56µM*,11%
COCCn1c(C)cc(C(=O)CSc2n[nH]c(N)n2)c1C,-15%,-4%,-4%,-18%,25µM*,33%
COCCn1c(SCc2cccnc2)nnc1-c1ccco1,?,0%,3%,-8%,20µM*,9%
ClCC1=Nc2cccc3cccc(c23)N1,nt,nt,nt,-4%,63µM*,nt
COc1ccc(/[N+]([O-])=C/c2ccco2)cc1,56µM*,?,-7%,-6%,nt,11%
COc1ccc(-c2onc(C)c2C)cc1S(=O)(=O)NCC1CCN(Cc2cc(C)ccc2C)CC1,12%[57.1 µM],8%,3%[57.1 µM],6%,nt,1%
CC1(C)SC2C(N3C(=O)C(c4ccccc4)NC3(C)C)C(=O)N2C1C(=O)O (configuration not stated),nt,-9%,nt,1%,?,28µM*
COc1cc([N+](=O)[O-])cc(/C=C2/SC(=S)N(Cc3ccccc3)C2=O)c1O,-15%[2.29 µM],?,-1%[57.1 µM],?,40µM*,-13%
SMILES,rTrxR1 inhibitor,VDR inhibitor,TrxR1 substrate,KAT2A inh,Sfp PPTase inh,GLS inh
N[C@H](C(=O)O)c1cc(O)cc(O)c1,14%[57.1 µM],-8%,1%[57.1 µM],?,45µM*!,nt
CCCC(=O)OCCn1c(Br)nc2c1c(=O)[nH]c(=O)n2C,5%,9%,-2%,2%,-10%,9%
COc1ccc(C(=O)CCS(=O)(=O)c2ccc(F)cc2)cc1OC,nt,nt,nt,-25%,-4%,nt
Cc1cccc(NC(=O)c2ccc(-c3ccccc3[N+](=O)[O-])o2)c1,?,-4%,0%[57.1 µM],-5%,50µM*,6%
Cc1ccc(C)c(NC(=O)C2CC3CCC2C3)c1 (configuration not stated),0%,-12%,-3%,-6%,7%,3%
Cc1cc(C)c(C#N)c(SCC(=O)c2cccs2)n1,0%,3%,-3%,1%,12%,0%
O=C(c1cc(-c2ccco2)nc2ccccc12)N1CCN(Cc2ccccc2)CC1,40µM*,-10%,109%,-18%,nt,-2%
CCCSc1nnc(NC(=O)CSc2sc3c(O)cc(=O)[nH]c3c2C#N)s1,-17%,-1%,-8%,?,?,-2%
COC(=O)c1ccc2nc(NC(=O)C(C)C)sc2c1,-5%,-9%,-5%,-8%,11%,4%
